# Reference: the supplement of paper PMC3334620
# The full ranking holds about 33,000 sequences; the median of “E-score (-0.5 to 0.5)” is about -0.041, and the highest 2% start at about 0.37. What follows is part of a selection rich in the highest values, with near analogues and random picks from the rest.
# Target: T1, Ecm22 (UniProt Q05958)
# T1 sequence: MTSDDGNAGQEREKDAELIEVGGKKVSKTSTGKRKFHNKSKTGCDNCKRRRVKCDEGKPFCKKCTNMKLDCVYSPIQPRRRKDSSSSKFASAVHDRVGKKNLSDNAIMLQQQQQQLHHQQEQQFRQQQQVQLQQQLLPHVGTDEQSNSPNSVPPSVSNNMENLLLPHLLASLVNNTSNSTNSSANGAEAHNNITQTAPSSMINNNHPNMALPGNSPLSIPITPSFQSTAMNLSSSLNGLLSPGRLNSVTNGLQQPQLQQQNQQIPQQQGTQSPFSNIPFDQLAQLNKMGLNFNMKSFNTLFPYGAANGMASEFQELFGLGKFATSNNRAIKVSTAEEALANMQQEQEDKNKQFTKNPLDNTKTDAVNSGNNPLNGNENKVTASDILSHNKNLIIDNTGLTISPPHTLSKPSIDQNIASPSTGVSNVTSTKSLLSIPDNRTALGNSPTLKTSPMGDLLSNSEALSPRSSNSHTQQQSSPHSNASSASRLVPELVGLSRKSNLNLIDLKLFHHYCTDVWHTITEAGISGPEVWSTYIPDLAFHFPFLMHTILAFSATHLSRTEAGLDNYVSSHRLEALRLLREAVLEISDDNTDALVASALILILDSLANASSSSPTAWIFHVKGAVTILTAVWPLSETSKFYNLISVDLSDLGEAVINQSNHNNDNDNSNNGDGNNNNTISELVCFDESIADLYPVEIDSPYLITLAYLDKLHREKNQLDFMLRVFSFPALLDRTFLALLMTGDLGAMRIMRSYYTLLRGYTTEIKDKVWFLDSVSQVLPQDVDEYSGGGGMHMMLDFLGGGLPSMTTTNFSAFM
# Experiment: PBM E-score (8-mer binding enrichment) (E-score (-0.5 to 0.5)); higher = stronger / more preferred TF binding
# Conditions: protein concentration: 200 nM; construct: GST-full length
# Experimental: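 Universal 'all 10-mer' protein binding microarrays (Agilent AMADID 015681) probed with GST-tagged S. cerevisiae TFs (full-length or DBD) made by in vitro transcription/translation (PURExpress), about 100-200 nM. Bound TF was detected with fluorescent anti-GST. Each ungapped 8-mer (which stands for itself and its reverse complement) is scored by the PBM enrichment score (E-score), a modified Wilcoxon-Mann-Whitney statistic from -0.5 to +0.5, computed with the Universal PBM Analysis Suite. Scale: above 0.35 generally sequence-specific binding.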
row,Sequence,PBM E-score
1,CAGTACGA,0.423
2,ACGGGGCA,0.114
3,GGGCCGTA,0.333
4,CTTACGAA,0.391
5,ACATACGG,0.321
6,CCCGTTAA,0.256
7,CACGATCA,-0.00633
8,CAACGAGC,0.336
9,AAGGACGT,0.0897
10,CTACGGGA,0.146
11,TACGAGAA,0.462
12,CGTTCAAC,0.377
13,GGTCGCAC,0.228
14,ATCGAGAG,0.0766
15,AAAAACTG,-0.116
16,ACGTTTAC,0.304
17,AGTACAGC,-0.113
18,GAGTACGA,0.426
19,TCGTACGA,0.469
20,AGGAGAAA,-0.281
21,AACGATTA,0.382
22,GTCGTAAC,0.397
23,ACCGATTG,0.115
24,AACAACTT,-0.092

row,Sequence,PBM E-score
1,CGCAAGCG,0.142
2,GGCCACCA,-0.161
3,CCACGACA,-0.0411
4,CACGTAAC,-0.149
5,CTTTTCCA,-0.271
6,AGGCTCTC,-0.162
7,AGAGGGTA,-0.0925
8,ATGTCGTG,0.0288
9,CCGTATAA,0.473
10,GCCGTAAA,0.366
11,ACGACGGC,0.37
12,CTCGTACA,0.489
13,GCCGTTAA,0.24
14,AGCGATAT,0.222
15,ACTCGTCC,-0.139
16,CGTACCCC,0.453
17,AGTTCCAG,-0.172
18,GGTTTATA,0.152
19,AGTGACAT,-0.283
20,AAAGCTGT,-0.108
21,AAGCTGCA,-0.0356
22,CGCTCGGA,0.252
23,CCTTTCGA,0.142
24,TACGAAAA,0.423

row,Sequence,PBM E-score
1,GGCTGAAA,-0.0667
2,ACTGGTAA,0.0597
3,TGCAAGAA,-0.0877
4,CCGGCCGA,-0.113
5,GCCGTGCA,-0.305
6,ATGGTACC,-0.225
7,TAACGATA,0.367
8,CAAATGCC,-0.27
9,AGGGTACC,-0.323
10,AGTGGAGA,-0.128
11,CGAGTACG,0.392
12,GACGTCTA,-0.23
13,GGATACGA,0.45
14,ACGTATAG,0.403
15,TAATACGA,0.437
16,GGCGTAGA,0.0225
17,AGGAATAT,0.06
18,CACTGGGG,-0.267
19,CCTCGTAC,0.491
20,ATGGAACC,-0.0738
21,ATTCCCAG,-0.0258
22,CATTCGCA,0.0842
23,CTTTACCA,-0.226
24,TAGTACCA,-0.124

row,Sequence,PBM E-score
1,ACCCGTAG,-0.142
2,ATCGATGA,-0.0837
3,ACTACGAA,0.25
4,CACCATGG,-0.173
5,ACACGACG,0.251
6,TTCGTAAA,0.456
7,ACCCCGGT,0.00636
8,CCGGTACA,0.0868
9,AAGAGTTC,0.00406
10,CCTATGGA,-0.192
11,ACCGACAT,0.217
12,CACGACAG,0.0642
13,GGTATACA,-0.21
14,AGATGAAG,-0.13
15,ATCCAAGC,-0.231
16,AACTCGTA,0.47
17,CGTTTATC,0.42
18,AACCGTAT,0.341
19,CCTAAACG,0.407
20,ACACGACC,0.186
21,GTGGCAAA,-0.187
22,ACGTATTC,0.144
